# Where a name gives a salt, the structure may show the parent alone.
# What was measured:
# [1] = test system: S. cerevisiae SK1 pCDA2-eGFP (USY613), sporulating; experiment: CDA2-GFP sporulation assay sensitivity score (z-score vs DMSO controls); higher = stronger inhibition of sporulation, active = hit call of the paper;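 note: active if sensitivity score above 5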
# [2] = test system: S. cerevisiae AD1-9 (efflux-pump deficient), vegetative growth in YPD; experiment: growth sensitivity score (doubling time z-score vs DMSO controls); higher = slower growth, strongly negative scores also mark growth inhibition (complete suppression), active = hit call of the paper
# Outline: (§1)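 Rich medium in microtiter plates was seeded with Saccharomyces cerevisiae strains BY4741 and AD1-9 at an OD600 of 0.065, and compounds were added as a 1:100 dilution of DMSO stock. A Tecan GENios reader recorded optical density every 15 min for 24 hours, with eight solvent-only wells in each experiment. Average doubling time was the time to reach a set generation point divided by generation number. The growth sensitivity score was the compound mean minus the solvent-only mean, divided by the solvent-only standard deviation.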
# [3] = test system: S. cerevisiae BY4741 (wild-type), vegetative growth in YPD; experiment: as above
# Outline: as §1
SMILES,CDA2-GFP sporulation assay sensitivity score [1],growth sensitivity score [2],growth sensitivity score [3]
"COc1c(N2C[C@@H]3CCCN[C@@H]3C2)c(F)cc2c(=O)c(C(=O)O)cn(C3CC3)c12 [Moxifloxacin hydrochloride] (stock concentration (mM, diluted 1:100): 9.2)",2.59 (inactive),22.4 (active),0.08 (inactive)
"OCc1cccnc1 [3-Pyridinemethanol] (stock concentration (mM, diluted 1:100): 10)",2.69 (inactive),0.78 (inactive),-1.12 (inactive)
"CC(C)(C)NC(=O)[C@H]1CC[C@H]2[C@@H]3CC[C@H]4NC(=O)C=C[C@]4(C)[C@H]3CC[C@]12C [Finasteride] (stock concentration (mM, diluted 1:100): 10)",3.51 (inactive),20.2 (active),1.37 (inactive)
"Cc1c(O)c(=O)ccn1C [Deferiprone] (stock concentration (mM, diluted 1:100): 10)",2.38 (inactive),-1.63 (inactive),0.2 (inactive)
"CN1CCN(C2=Nc3ccccc3Oc3ccc(Cl)cc32)CC1 [Loxapine succinate] (stock concentration (mM, diluted 1:100): 11)",2.27 (inactive),6.01 (active),1.9 (inactive)
"COc1ccc2[nH]c([S+]([O-])Cc3ncc(C)c(OC)c3C)nc2c1 (stereo unspecified) [Esomeprazole mg] (stock concentration (mM, diluted 1:100): 4.8)",3.2 (inactive),-2.89,0.69 (inactive)
"C[C@H](N[C@@H](CCc1ccccc1)C(=O)O)C(=O)N1CCC[C@H]1C(=O)O [Enalaprilat] (stock concentration (mM, diluted 1:100): 10)",1.04 (inactive),-0.82 (inactive),0.34 (inactive)
"CC1=Nc2ccc(Cl)cc2S(=O)(=O)N1 [Diazoxide] (stock concentration (mM, diluted 1:100): 10)",3.2 (inactive),0.08 (inactive),-0.72 (inactive)
"COc1ccc2c(c1)c(CC(=O)O)c(C)n2C(=O)c1ccc(Cl)cc1 [Indomethacin] (stock concentration (mM, diluted 1:100): 10.5)",0.38 (inactive),0.93 (inactive),0.62 (inactive)
"COc1cc(C[C@@H](CO)[C@H](CO)Cc2ccc(O)c(OC)c2)ccc1O [Secoisolariciresinol] (stock concentration (mM, diluted 1:100): 10)",-0.44 (inactive),0.75 (inactive),-0.92 (inactive)
"COCC1=C(C(=O)OC(C)OC(=O)OC(C)C)N2C(=O)[C@@H](NC(=O)/C(=N\OC)c3csc(N)n3)[C@H]2SC1 (stereo partly specified) [Cefpodoxime proxetil] (stock concentration (mM, diluted 1:100): 7.7)",-0.83 (inactive),-0.15 (inactive),-1.13 (inactive)
"O=c1[nH]cnc2c1ncn2[C@H]1CC[C@@H](CO)O1 [Didanosine] (stock concentration (mM, diluted 1:100): 10.1)",-0.63 (inactive),-1.72 (inactive),-1.9 (inactive)
"Cc1nc(=O)c2cc(CN(C)c3ccc(C(=O)N[C@@H](CCC(=O)O)C(=O)O)s3)ccc2[nH]1 [Raltitrexed] (stock concentration (mM, diluted 1:100): 10)",-2.11 (inactive),-3.39,-0.14 (inactive)
"Fc1ccc([C@@H]2CCNC[C@H]2COc2ccc3c(c2)OCO3)cc1 [Paroxetine] (stock concentration (mM, diluted 1:100): 8.8)",-1.35 (inactive),118 (active),1.33 (inactive)
"COc1ccc(C(=O)NCc2ccc(OCCN(C)C)cc2)cc1OC [Itopride hydrochloride] (stock concentration (mM, diluted 1:100): 8.2)",-0.55 (inactive),-1.3 (inactive),-0.67 (inactive)
"Nc1ccc(O)c(C(=O)O)c1 [Mesalamine] (stock concentration (mM, diluted 1:100): 10)",-1.48 (inactive),-2.51,-0.33 (inactive)
"O=C(O[C@H]1[C@H](Oc2ccccc2COC(=O)C2(O)C=CCCC2=O)O[C@H](CO)[C@@H](O)[C@@H]1O)c1ccccc1 (stereo partly specified) [Tremulacin] (stock concentration (mM, diluted 1:100): 10)",3.04 (inactive),-1.16 (inactive),-0.72 (inactive)
